In PubChem BioAssay one finds growth inhibition, inhibition and outcome data, which are given here for 18 molecules.

The nature of assay [1]: antimalarial activity against Dd2 strain (AID 2302;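 active = growth inhibition above 50% at the single 2 µM test dose, taken to imply half-maximal potency below 2 µM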;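 also: 0% = DMSO untreated growth and 100% = chloroquine plus artemisinin killed control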). The conditions noted are these: P. falciparum Dd2 in RBCs, LDH growth readout, 72 h; at 2 µM; hits give high values.
Assay [2] is described as follows: HepG2 cytotoxicity, primary screen, cytotoxicity control for P. falciparum antimalarial project, cell-based, ATP luminescence (AID 2303;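 active = inhibition above 50%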;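 also: 0% = DMSO wells and 100% = digitonin-killed cells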). The conditions noted are these: HepG2 viability, 24-48 h, at 10 µM, hits give high values.
The target in assay [3] is L-lactate dehydrogenase (Plasmodium falciparum (isolate CDC / Honduras)) (UniProt Q27743). The assay can be described thus: PfLDH activity inhibition – cell lysate, 3D7 strain, counter-screen for P. falciparum growth inhibition project (AID 2304).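 Also: 0% = vehicle and 100% = reference inhibitor.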 The conditions noted are these: P. falciparum 3D7 crude extract, LDH APAD/NBT absorbance; at 2 µM; hits give high values.
L-lactate dehydrogenase (Plasmodium falciparum (isolate CDC / Honduras)), sequence (Q27743 whole entry, looked up): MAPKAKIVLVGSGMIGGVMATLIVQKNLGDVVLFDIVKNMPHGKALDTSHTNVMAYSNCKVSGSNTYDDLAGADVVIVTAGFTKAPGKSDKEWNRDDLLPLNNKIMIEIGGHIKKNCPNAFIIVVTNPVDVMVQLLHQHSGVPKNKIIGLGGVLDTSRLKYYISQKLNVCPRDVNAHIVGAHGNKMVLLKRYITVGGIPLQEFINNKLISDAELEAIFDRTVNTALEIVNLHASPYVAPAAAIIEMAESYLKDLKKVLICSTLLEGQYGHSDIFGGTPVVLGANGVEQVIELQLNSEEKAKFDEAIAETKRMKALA
Assay [4] in a line: inhibition of 3D7 malaria parasite growth – strain 3D7 (AID 2306).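 Also: 0% = DMSO wells and 100% = chloroquine plus artemisinin control wells.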 The conditions noted are these: P. falciparum 3D7 erythrocytic growth, LDH absorbance, 72 h; at 2 µM; hits give high values.
For assay [5], the target named is Calcium-dependent protein kinase 1 (Plasmodium falciparum (isolate 3D7)) (UniProt P62344). Put plainly: PfCDPK1 kinase inhibitors, biochemical, TCAMS library (AID 1159585; cut-off not given, nearly all actives have IC50 up to about 0.98 µM;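 also: inhibitors leave more ATP so luminescence rises with inhibition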). The conditions noted are these: recombinant PfCDPK1, Kinase-Glo ATP depletion luminescence.
Calcium-dependent protein kinase 1 (Plasmodium falciparum (isolate 3D7)), sequence (P62344 whole entry, looked up): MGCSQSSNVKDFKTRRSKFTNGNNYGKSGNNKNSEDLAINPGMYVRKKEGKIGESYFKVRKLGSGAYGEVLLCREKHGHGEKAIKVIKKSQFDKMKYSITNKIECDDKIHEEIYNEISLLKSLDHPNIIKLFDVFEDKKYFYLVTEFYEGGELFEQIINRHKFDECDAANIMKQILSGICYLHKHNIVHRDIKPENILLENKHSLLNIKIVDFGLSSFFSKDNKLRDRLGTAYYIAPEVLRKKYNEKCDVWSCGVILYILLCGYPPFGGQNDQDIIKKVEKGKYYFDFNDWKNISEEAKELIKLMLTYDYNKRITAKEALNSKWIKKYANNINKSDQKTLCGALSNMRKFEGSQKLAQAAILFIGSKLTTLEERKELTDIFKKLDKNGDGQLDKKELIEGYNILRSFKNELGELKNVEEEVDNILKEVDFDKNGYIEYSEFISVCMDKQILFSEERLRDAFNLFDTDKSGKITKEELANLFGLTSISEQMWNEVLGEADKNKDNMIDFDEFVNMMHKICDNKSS
The target of assay [6] is Plasmodium falciparum protein kinase 6 (PK6, PF3D7_1337100) (UniProt Q8IDW1). Put plainly: PfPK6 kinase inhibitors, biochemical, TCAMS library (AID 1159586). The conditions noted are these: recombinant PfPK6, Kinase-Glo ATP depletion luminescence. A general note: Kinase-Glo measures the ATP left after a reaction by luminescence.
Plasmodium falciparum protein kinase 6 (PK6, PF3D7_1337100), sequence (Q8IDW1 1-305): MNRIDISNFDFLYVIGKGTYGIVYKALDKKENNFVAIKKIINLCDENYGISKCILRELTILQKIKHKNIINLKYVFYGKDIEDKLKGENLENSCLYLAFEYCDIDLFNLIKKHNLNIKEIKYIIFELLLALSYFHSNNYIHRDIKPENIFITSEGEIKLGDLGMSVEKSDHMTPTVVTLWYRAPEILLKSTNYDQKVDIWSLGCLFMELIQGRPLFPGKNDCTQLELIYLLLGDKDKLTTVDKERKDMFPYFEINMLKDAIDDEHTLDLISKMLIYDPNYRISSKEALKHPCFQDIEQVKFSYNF
Assay [7] deals with Protein kinase 7 (PK7), Plasmodium falciparum 3D7 (PF3D7_0213400) (UniProt Q7YTF7). Put plainly: inhibition of Plasmodium PK7 catalytic activity – biochemical, TCAMS antimalarial set, Kinase-Glo luminescence (AID 1159587). The conditions noted are these: recombinant PfPK7, Kinase-Glo ATP depletion luminescence.
Protein kinase 7 (PK7), Plasmodium falciparum 3D7 (PF3D7_0213400), sequence (Q7YTF7 1-343): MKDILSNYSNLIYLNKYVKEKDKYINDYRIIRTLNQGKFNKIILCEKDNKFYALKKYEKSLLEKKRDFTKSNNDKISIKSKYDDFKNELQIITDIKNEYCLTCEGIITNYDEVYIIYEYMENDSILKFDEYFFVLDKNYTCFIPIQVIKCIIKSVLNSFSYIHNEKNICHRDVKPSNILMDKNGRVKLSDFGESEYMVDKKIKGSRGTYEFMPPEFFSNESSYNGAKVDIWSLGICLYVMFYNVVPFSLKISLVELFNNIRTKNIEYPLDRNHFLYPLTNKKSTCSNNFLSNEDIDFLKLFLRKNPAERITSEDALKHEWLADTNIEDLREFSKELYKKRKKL
The target in assay [8] is Calcium-dependent protein kinase 4 (Plasmodium falciparum (isolate 3D7)) (UniProt Q8IBS5). Put plainly: PfCDPK4 kinase inhibitors, biochemical, TCAMS library (AID 1159588; cut-off not given, nearly all actives have IC50 up to about 0.91 µM). The conditions noted are these: recombinant PfCDPK4, Kinase-Glo ATP depletion luminescence.
Calcium-dependent protein kinase 4 (Plasmodium falciparum (isolate 3D7)), sequence (Q8IBS5 whole entry, looked up): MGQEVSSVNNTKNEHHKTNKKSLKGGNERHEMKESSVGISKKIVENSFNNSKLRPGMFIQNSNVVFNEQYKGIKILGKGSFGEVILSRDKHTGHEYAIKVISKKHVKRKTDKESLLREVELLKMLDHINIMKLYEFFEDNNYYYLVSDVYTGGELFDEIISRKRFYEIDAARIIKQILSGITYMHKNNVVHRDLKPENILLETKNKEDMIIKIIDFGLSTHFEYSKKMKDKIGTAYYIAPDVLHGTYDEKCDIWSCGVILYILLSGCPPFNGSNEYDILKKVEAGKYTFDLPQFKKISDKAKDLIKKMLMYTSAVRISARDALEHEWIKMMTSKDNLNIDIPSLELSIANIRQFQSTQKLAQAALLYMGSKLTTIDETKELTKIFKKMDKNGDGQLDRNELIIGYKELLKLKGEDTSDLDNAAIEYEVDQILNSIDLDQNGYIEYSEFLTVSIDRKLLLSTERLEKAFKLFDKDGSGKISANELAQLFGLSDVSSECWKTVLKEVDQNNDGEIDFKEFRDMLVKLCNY

Values without a mark were called inactive. For part of these data: Results with a measured potency or affinity are listed apart. Activity calls are given as the source filed them. Unless noted, no rule for the calls is given here.

As to `Cc1cc(NCCCCCCNc2cc(C)nc3c(C)cccc23)c2cccc(C)c2n1`, the growth inhibition was 9% in assay [1] and 100% (active) in assay [4]. The inhibition (usually the change of the read-out against control, counted positive when it falls) in assay [2] is 23%; in assay [3], -2%. For the same molecule, the outcome in assay [5], in assay [6], in assay [7] and in assay [8] was inactive.
Consider `O=C(c1ccccc1)N1CCC(CN2CCOC(c3ccccc3)(c3ccccc3)C2)CC1`, for which the growth inhibition in assay [1] was 95% (active); in assay [4] it was 94% (active). The inhibition in assay [2] is 14%; in assay [3] it was 1%. In addition, the outcome in assay [5], in assay [6], in assay [7] and in assay [8] was inactive.
In the case of `Cc1cc(C(=O)Nc2ccc3c(ccn3C3CCCN(Cc4ccc(C(F)(F)F)cc4F)CC3)c2)no1` (centres undefined), the results for the growth inhibition in assay [1] and in assay [4] were 95% (active) and 92% (active), respectively. The inhibition is 19% in assay [2] and -1% in assay [3]. Also, the outcome in assay [5], in assay [6], in assay [7] and in assay [8] was inactive.
As for `O=C(Nc1nc(-c2ccccn2)cs1)c1ccc(S(=O)(=O)N2CCc3ccccc32)cc1`, the results for the growth inhibition in assay [1] and in assay [4] were 15% and 89% (active), respectively. The inhibition was 47% in assay [2] and 2% in assay [3]. For the same molecule, the outcome in assay [5], in assay [6], in assay [7] and in assay [8] was inactive.
On to `COc1ccc2nccc([C@@H](O)CN3CCC(NCc4cnc5snnc5c4)C(F)C3)c2c1` (some centres undefined), for which the results for the growth inhibition in assay [1] and in assay [4] were 88% (active) and 83% (active), respectively. In addition, the inhibition in assay [2] is 13%; in assay [3], 2%. Also, the result in assay [5], in assay [6], in assay [7] and in assay [8] was inactive.
With `COc1cccc2cc(C(=O)N[C@@H](CC(C)C)C(=O)N[C@H](/C=N/N3CCOC3=O)CC(C)C)oc12`, the results for the growth inhibition in assay [1] and in assay [4] were 72% (active) and 90% (active), respectively. Further, the inhibition was 4% in assay [2] and -2% in assay [3]. Also, the result in assay [5], in assay [6], in assay [7] and in assay [8] was inactive.
As to `CNC(=O)c1cc(S(=O)(=O)N2CCN(c3ccccn3)CC2)c(C)s1`, the growth inhibition is 52% (active) in assay [1] and 91% (active) in assay [4]. For the same molecule, the inhibition in assay [2] is -2%; in assay [3], -1%. The result in assay [5], in assay [6], in assay [7] and in assay [8] was inactive.
As for `CC1CCN(Cc2cccc(C(=O)NCc3ccc(F)c(-c4cccc(CN5CCN[C@@H](C)C5)c4)c3)c2)CC1`, the growth inhibition in assay [1] is 64% (active); in assay [4], 91% (active). Besides, the values for the inhibition in assay [2] and in assay [3] were 26% and 2%, respectively. For the same molecule, the result in assay [5], in assay [6], in assay [7] and in assay [8] was inactive.
In the case of `O=C(Cn1c(CCc2cccc(F)c2F)nc(=O)c2ccccc21)N(CCCN1CCCCC1)Cc1ccc(-c2ccc(C(F)(F)F)cc2)cc1`, the growth inhibition is 94% (active) in assay [1] and 103% (active) in assay [4]. In addition, the figures for the inhibition in assay [2] and in assay [3] were 100% (active) and -2%, respectively. Moreover, the outcome in assay [5], in assay [6], in assay [7] and in assay [8] was inactive.
Regarding `Nc1cc(C(F)(F)F)ccc1Cl`, the results for the growth inhibition in assay [1] and in assay [4] were -1% and 97% (active), respectively. The figures for the inhibition in assay [2] and in assay [3] were 8% and -1%, respectively. Also, the result in assay [5], in assay [6], in assay [7] and in assay [8] was inactive.
As for `CC(=O)Nc1ccc2[nH]cc(C3CCN(CC4CCC(NC(=O)/C=C/c5ccc(Cl)c(Cl)c5)CC4)CC3)c2n1` (centres undefined), the growth inhibition in assay [1] is 79% (active); in assay [4], 101% (active). The figures for the inhibition in assay [2] and in assay [3] were 17% and -1%, respectively. The result in assay [5], in assay [6], in assay [7] and in assay [8] was inactive.
As for `COc1ccc(Cl)cc1C(=O)Nc1ccc(-c2nc3ccccc3[nH]2)cc1`, the growth inhibition in assay [1] was 39%; in assay [4], 92% (active). The inhibition in assay [2] was 42%; in assay [3] it was -7%. For the same molecule, the outcome in assay [5], in assay [6], in assay [7] and in assay [8] was inactive.
As to `Cc1nc(-c2ccc(-c3ccc(NC(=O)Nc4ccc(I)c(OCCN(C)C)c4)cc3)c(C)c2)no1`, the growth inhibition in assay [1] is 92% (active); in assay [4] it was 101% (active). Besides, the inhibition in assay [2] was 47%; in assay [3], 2%. In addition, the outcome in assay [5], in assay [6], in assay [7] and in assay [8] was inactive.
As to `CC(C)c1ccc(NC(=O)c2ccc(CN3CCCN(CC4CCCCC4)CC3)cc2)cc1`, the growth inhibition in assay [1] was 34%; in assay [4] it was 90% (active). Further, the inhibition in assay [2] is 50% (active); in assay [3], 6%. Besides, the result in assay [5], in assay [6], in assay [7] and in assay [8] was inactive.
For the molecule `FC(F)(F)c1ccc2nc(-c3cccc(-c4cccc(CNCc5cnn(-c6ccccc6)n5)c4)c3)[nH]c2c1`, the results for the growth inhibition in assay [1] and in assay [4] were 28% and 100% (active), respectively. The inhibition was 6% in assay [2] and -5% in assay [3]. For the same molecule, the result in assay [5], in assay [6], in assay [7] and in assay [8] was inactive.
With `CCOc1cc(C)c(C2CCN(CCCCNC(=O)c3ccc(NC(=O)c4ccc(Cl)cc4)cc3)CC2)cc1C`, the values for the growth inhibition in assay [1] and in assay [4] were 87% (active) and 100% (active), respectively. The inhibition in assay [2] is 10%; in assay [3] it was 1%. In addition, the result in assay [5], in assay [6], in assay [7] and in assay [8] was inactive.
Take `CC(C)(C)NS(=O)(=O)c1cc(C(=O)N2CCC(CCN3CCC(C(=O)c4ccc(F)cc4)CC3)(c3cccc(F)c3)CC2)c(Cl)cc1F`: the growth inhibition in assay [1] and in assay [4] was 99% (active) in each case. Besides, the inhibition in assay [2] is -1%; in assay [3], 4%. For the same molecule, the outcome in assay [5], in assay [6], in assay [7] and in assay [8] was inactive.
`CN(Cc1cc(C(F)(F)F)cc(C(F)(F)F)c1)C(=O)[C@H]1CNC[C@@H]1c1ccc(F)cc1`: the growth inhibition in assay [1] was 4%; in assay [4] it was 92% (active). Moreover, the inhibition was 1% in assay [2] and -5% in assay [3]. Moreover, the result in assay [5], in assay [6], in assay [7] and in assay [8] was inactive.
